# IL-1B inflam inh: inhibitors of inflammasome signaling (IL-1 beta secretion). AID 743279. activity change, % at 57.5 µM. 360,000 tested, 4.7% active. THP-1 LPS/ATP IL-1B secretion, AlphaLISA, 16 h; stronger effect = lower value; in the data active means activity change below about -50%; inconclusive means mostly about -30% to -49%; further: on the % scale 0 is the no-effect control and ±100 the full control effect
#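 Secreted IL-1B measured by AlphaLISA bead assay after 16 h compound exposure of THP-1 cells; compounds (final up to 57.5 uM) added 1 h before LPS (250 ng/mL) and ATP (1.25 mM) stimulation; lower signal means less secretion.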
# MCF10A rerep: DNA re-replication induction in MCF 10a cells | MCF 10A DNA re-replication, Hoechst nuclear intensity, 48 h | Potency, µM (series often up to 46.1 µM), for the others: at the top dose activity, positive = re-replication, most hits filed as activators | 350,000 tested, 2.9% active | AID 624296; further: potency means the concentration at half of the fitted maximal effect; % of control where 0% means no effect; nearly all actives have a fitted effect of over 50% in size
# RORg inh: blocks mouse ROR gamma transcriptional activity. P51450. Drosophila S2 Gal4-RORgamma UAS-luciferase reporter, 20 h. Potency, µM (series often up to 53.6 µM), inactives show top-dose activity change, negative = inhibition, most hits filed as inhibitors. 310,000 tested, 5.4% active. AID 2551; further: potency means the concentration at half of the fitted maximal effect; on the % scale 0 is the no-effect control and ±100 the full control effect; nearly all actives have a fitted effect of over 60% in size
# Target sequence (P51450 whole entry, looked up, the tested form may be a part): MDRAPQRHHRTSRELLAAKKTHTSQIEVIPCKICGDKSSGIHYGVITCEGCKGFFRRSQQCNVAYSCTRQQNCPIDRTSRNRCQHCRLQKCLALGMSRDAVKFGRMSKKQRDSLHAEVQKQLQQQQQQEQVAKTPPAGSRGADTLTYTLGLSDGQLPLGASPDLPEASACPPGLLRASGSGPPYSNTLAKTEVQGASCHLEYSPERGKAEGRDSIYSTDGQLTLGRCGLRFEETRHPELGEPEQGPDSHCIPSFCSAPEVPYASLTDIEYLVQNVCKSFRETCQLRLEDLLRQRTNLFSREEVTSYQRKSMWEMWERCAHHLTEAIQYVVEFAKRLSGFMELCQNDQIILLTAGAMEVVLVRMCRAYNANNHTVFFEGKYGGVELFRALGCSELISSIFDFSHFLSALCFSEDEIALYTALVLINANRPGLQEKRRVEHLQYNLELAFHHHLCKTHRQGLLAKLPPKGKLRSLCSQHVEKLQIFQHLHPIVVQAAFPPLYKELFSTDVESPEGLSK
#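 Stable Schneider cell line, Gal4 DNA-binding domain fused to ROR gamma, UAS-luciferase. Cmpd 1 hr RT → CuSO4 700 uM final → 20 hr RT → luciferase reagent 10 min → luminescence.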
# VP16 counter: inhibits Gal4-VP16 luciferase reporter, ROR gamma counter-screen | Drosophila S2 Gal4-VP16 UAS-luciferase, luminescence, 20 h | Potency, µM (doses to about 53.6 µM), without a hit: at the top dose activity, negative = inhibition, actives largely listed as inhibitors | 310,000 tested, 3.5% active | AID 2546;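 further: Gal4-VP16 expression switched on by copper sulfate through the metallothionein promoter; potency means the concentration at half of the fitted maximal effect; on the % scale 0 is the no-effect control and ±100 the full control effect; nearly all actives have a fitted effect of over 50% in size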
# SW480 rerep: inducers of DNA re-replication in SW480 colon cancer cells; SW480 DNA re-replication, Hoechst DNA content imaging, 48 h; Potency, µM (series often up to 46.1 µM), inactives show at the highest dose re-replication activation, actives largely listed as activators; 340,000 tested, 1.8% active; further: potency means the concentration at half of the fitted maximal effect; % of control where 0% means no effect; nearly all actives have a fitted effect of over 55% in size
#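 Compounds, transferred as 23 nL by pin tool, were incubated with cells for 48 hr; DNA content per nucleus was then quantified by Hoechst staining and fluorescence plate imaging.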
# * marks the source's active call; other numbers are inactive results; ? = inconclusive; nt = no result given; [ ] = remark or other dose. Compounds with a hit are over-represented: about 11% of the library has one in this group of screens. Unless noted, the call rests on the fitted dose curve; in most records, active means well fitted curve in the direction sought with a large enough effect; inconclusive means small, poorly fitted or top-dose-only effect, or another doubt; inactive means no such curve, though single readings can be large; an effect the other way counts as inactive or inconclusive.
SMILES,IL-1B inflam inh,MCF10A rerep,RORg inh,VP16 counter,SW480 rerep
CC1=CC(C)(C)Nc2ccc(OC(=O)c3ccco3)cc21,-100.5*,4.11µM*,2.82µM*,5.62µM*,18.4µM*
Cc1cccc(NC(=O)c2nc[nH]c2C(=O)NCCCNC(=O)c2[nH]cnc2C(=O)Nc2cccc(C)c2)c1,-0.8,-17.0%,nt,nt,-7.9%
CCCCc1ccc(NC(=O)COC(=O)c2ccc3ncsc3c2)cc1,13.1,nt,nt,nt,nt
Cc1cc2cc(CN(CC3CCCO3)C(=S)NCc3ccco3)c(=O)[nH]c2cc1C (stereo not given),-75.2*,?,34.4%,-10.4%,1.5%
CC1=CC(C)(C)Nc2ccc(OC(=O)CN3C(=O)CCC3=O)cc21,-100.6*,-1.5%,5.62µM*,7.08µM*,4.11µM*
CCN(CC)c1ccc(C(=C2C=CC(=[N+](CC)Cc3cccc(S(=O)(=O)[O-])c3)C=C2)c2ccc(N(CC)Cc3cccc(S(=O)(=O)O)c3)cc2)cc1,nt,nt,-15.7%,11.2µM*,nt
C1CCN2C[C@H]3C[C@H](CN4CCCCC34)C2C1 (stereo not given in full),nt,nt,-1.2%,6.8%,nt
COc1ccc(OC)c(-c2csc(NC(=O)Cc3cc(OC)c(OC)c(OC)c3)n2)c1,-9.5,0.6%,?,-27.1%,1.7%
Cc1cc(C(=O)N/N=C/c2cc(Br)ccc2OC(=O)c2ccccc2Cl)n[nH]1,77.8,?,14.1µM*,?,7.31µM*
Cc1nc(NCc2ccco2)c2c3c(sc2n1)CCC3,-80.3*,0.9%,-19.4%,4.3%,?
Nc1c(C(=O)Nc2cccc(C(=O)O)c2)sc2nc3c(cc12)CCCC3,4.8,?,2.82µM*,3.16µM*,?
CCOC(=O)[C@@H]1[C@H]2COc3ccc(Br)cc3[C@@H]2N2C(=O)N(c3ccccc3)C(=O)[C@@]12C,18.1,-25.7%,10µM*,6.1%,7.1%
CCCCC(=O)Nc1nnc(-c2ccco2)o1,11.5,-2.8%,-10.3%,-9.8%,-9.7%
CC(NC(=S)Nc1ccccc1Cl)C(c1ccccc1)N1CCOCC1 (stereo not given),-19.8,-26.8%,3.98µM*,?,-15.8%
COC(=O)c1ccc(CC2(C)C(=O)Nc3ccc(-c4cccc(C(F)(F)F)c4)cc32)o1 (stereo not given),-24.1,nt,nt,nt,nt
Cc1cc(C)n2c(Nc3c(C)cccc3C)c(-c3ccccn3)nc2n1,182.9,nt,nt,nt,nt
COc1cc2c(cc1O)CCN[C@@]21CS[C@H]2c3c(OC(C)=O)c(C)c4c(c3C(COC1=O)N1C2C2c3c(cc(C)c(OC)c3O)CC([C@@H]1O)N2C)OCO4 (stereo not given in full),nt,-22.9%,0.141µM*,0.447µM*,-4.7%
NC(=O)c1cccc(Nc2nc(C(N)Cc3ccc(C(F)(F)F)cc3)cs2)n1 (stereo not given),-27.6,nt,nt,nt,nt
N#Cc1ccc(-c2csc(NNC(=O)c3ccccc3)n2)cc1,-1.6,-2.5%,11.2µM*,?,?
COc1ccc(OC)c(N=c2oc3cc(O)ccc3cc2C(N)=O)c1,-23.1,16.4µM*,24.1%,-4.5%,18.4µM*
COC(=O)C1(C(=O)OC)CC(CO)C(=O)[C@H]1c1ccccc1 (stereo not given in full),nt,nt,10.8%,-23.3%,nt
Cc1cccc(OCC(=O)N/N=C/c2ccc3c(c2)OCO3)c1,1.6,-47.5%,34.7%,-1.1%,4.4%
CO[C@H]1COC(=O)[C@@H](CCSC)NC(=O)C/C=C\[C@@H](C)COC(=O)[C@@H](OCc2ccccc2)/C=C\[C@@H]1C,nt,nt,-9.8%[10 µM],-7.1%[10 µM],nt
O=C(CCN1CCN(C/C=C/c2ccccc2)CC1)Nc1ccccc1,-15.4,-0.5%,1.0%,0.0%,-2.1%
CC(=O)c1cccc(S(=O)(=O)N2CCCC(c3nc4c(nnn4Cc4ccc(C)cc4)c(=O)[nH]3)C2)c1 (stereo not given),-54.6*,-8.6%,13.8%,-14.8%,3.7%
SMILES,IL-1B inflam inh,MCF10A rerep,RORg inh,VP16 counter,SW480 rerep
COc1cc(NS(C)(=O)=O)ccc1Cc1c2ccccc2nc2ccccc12,nt,nt,-16.9%,-13.7%,nt
O=C(O)c1cccc(NC(=O)c2ccc3c(c2)C(=O)N(CC2CCCO2)C3=O)c1 (stereo not given),-18.7,-0.9%,0.562µM*,-29.9%,-15.6%
O=C(Nc1nnc(CSCc2ccc(Cl)cc2)s1)c1cccc([N+](=O)[O-])c1,7.1,25.6%,11.2µM*,10µM*,-1.1%
COc1ccc(NS(=O)(=O)c2csc(C(=O)Nc3ccccc3)c2)cc1,0.0,?,12.6µM*,20µM*,-2.3%
CCOC(=O)N1CCN(c2cc(=O)n(Cc3ccc(F)cc3)c(=O)[nH]2)CC1,6.7,11.6µM*,-9.7%,-10.2%,20.6µM*
C(=C\c1nc(N2CCCCCC2)c2ccccc2n1)/c1ccccc1,-92.6*,20.6µM*,?,-16.2%,?
Cc1ccccc1C(=O)N1CCN(c2ccc(NC(=S)NC(=O)c3ccco3)cc2)CC1,?,14.7%,15.8µM*,?,-14.0%
CCn1c(N2CCN(S(=O)(=O)CC)CC2)nc2ccccc21,26.3,-6.2%,-16.6%,-11.2%,-8.1%
COC(=O)c1cc(C(=O)Nc2nnc(CC(C)(C)C)s2)cc([N+](=O)[O-])c1,16.0,?,8.91µM*,8.91µM*,-4.1%
Cc1cccc2nc(COc3ccc4ccccc4c3Br)cn12,65.5,?,8.91µM*,?,5.7%
CC(=O)N(C)c1ccc(OCC(O)Cn2c(C)nc3ccccc32)cc1 (stereo not given),0.0,-7.2%,-34.3%,15.8µM*,?
Cc1c(C(=O)NC(=S)Nc2ccccc2N2CCCC2)cccc1[N+](=O)[O-],0.7,9.1%,?,-100.5%,11.8%
CC(C)(C)n1nnnc1C(c1cccnc1)N1CCN(c2cccc(C(F)(F)F)c2)CC1 (stereo not given),-0.6,6.1%,26.4%,-6.5%,-1.1%
Cc1ccn2cc(C(=O)Nc3nnc(C)s3)nc2c1,11.8,?,?,5.2%,-2.2%
O=C(Cn1cnc2sc(-c3ccccc3)cc2c1=O)NCCc1ccccc1,41.3,?,-1.1%,?,?
CCNC(=O)C1CCCN(C(=O)c2cc(OC)c(OC)c(OC)c2)CC1 (stereo not given),-11.7,nt,nt,nt,nt
N#Cc1ccc(-c2nc3c4ccccc4ccn3c2CC2CCCCC2)cc1,8.3,nt,nt,nt,nt
O=C(Cc1ccc(Cl)cc1Cl)Nc1ccncc1,-3.2,1.8%,?,5.62µM*,-5.5%
COc1cc2c(c(OC)c1CC=C(C)C)C[C@H](c1ccc(O)cc1O)CO2,-17.5,16.4µM*,nt,nt,2.4%
COc1ccc(C(=O)/C=C/Nc2ccc(S(=O)(=O)Nc3cccc(C(C)=O)c3)cc2)cc1,-8.2,11.4%,-37.2%,5.62µM*,-3.0%
O=C(CCC(=O)Nc1ccc(Cl)cc1)N/N=C/c1ccc2c(c1)OCO2,-12.5,-1.8%,-13.8%,14.1µM*,-19.0%
CC12CCC=CC1C(c1ccc(C(F)(F)F)cc1)N(Cc1ccccc1)C2=O (stereo not given),nt,nt,?,1.7%,nt
COc1ccc(-c2sc(Nc3ccccc3)n[n+]2-c2ccc(F)cc2)c(OC)c1OC,-13.4,-0.8%,-2.1%,-4.4%,2.1%
O=C(N/N=C/c1ccc(O)c2ncccc12)c1cccc(Br)c1,120.7,18.4µM*,15.8µM*,?,?
CN(C)c1ccc(/C=N/NC(=O)c2ccccc2)cc1,-5.1,22.6%,?,-23.7%,11.8%
S=C1NCCc2ccc(Cl)cc2C1c1ccccc1Cl (stereo not given),-1.1,3.2%,5.01µM*,3.55µM*,0.3%
O=C(CSc1ccccn1)Nc1cccc([N+](=O)[O-])c1,35.3,0.4%,4.1%,21.4%,2.6%
Cc1cc(NCCO)nc(-n2nc(C)cc2C)n1,0.0,-4.0%,6.31µM*,20µM*,2.2%
